# Data reported in the supplement of paper PMC6992640.
# ± gives the standard deviation of the averaged measurements.
# Columns and labels:
# HCI03 = cells of an ER-positive luminal breast cancer xenograft; experiment: cell viability (% of vehicle); higher = less cytotoxic; settings: 10 µM; 72 h
# HCI09 = cells of a triple-negative luminal androgen receptor type breast cancer xenograft; experiment: as above; settings: 10 µM; 72 h
# HCI13 = cells of an ER-positive luminal breast cancer xenograft; experiment: as above; settings: 10 µM; 72 h
# WHIM2 = cells of a triple-negative basal-like breast cancer xenograft; experiment: as above; settings: 10 µM; 72 h
# HCI01 = cells of a triple-negative basal-like breast cancer xenograft; experiment: cell viability of combination (% of vehicle); higher = less cytotoxic; settings: 1 µM; 72 h; partner dose: 10 nM
# Experimental: (§1)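 PDX cells were treated for 72 h with each drug at 1 µM plus carfilzomib (10 nM; 100 nM for WHIM2). Luciferase viability is expressed as percent of vehicle.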
# UCD52 [1] = cells of a triple-negative basal-like breast cancer xenograft; experiment: as above; settings: 1 µM; 72 h; partner dose: 10 nM
# Experimental: as §1
# WHIM30 = cells of a triple-negative basal-like breast cancer xenograft; experiment: cell viability (% of vehicle); higher = less cytotoxic; settings: 10 µM; 72 h
# HCI11 = cells of an ER-positive luminal breast cancer xenograft; experiment: as above; settings: 10 µM; 72 h
# UCD52 [2] = experiment: as above; settings: 10 µM; 72 h
# HCI16 = cells of a triple-negative basal-like breast cancer xenograft; experiment: as above; settings: 10 µM; 72 h
structure (smiles),measurement,setting,value
O=C(CCCCCCNC(=O)c1cnc(N(c2ccccc2)c2ccccc2)nc1)NO [Rocilinostat (ACY-1215)],cell viability,HCI03,108
same,cell viability,HCI09,45.1 ± 28
same,cell viability,HCI13,49.3 ± 7.8
same,cell viability,WHIM2,51.2 ± 8.8
CCCCCOc1ccc(-c2ccc(-c3ccc(C(=O)N[C@H]4C[C@@H](O)[C@@H](O)NC(=O)[C@@H]5[C@@H](O)[C@@H](C)CN5C(=O)[C@H]([C@@H](C)O)NC(=O)[C@H]([C@H](O)[C@@H](O)c5ccc(O)cc5)NC(=O)[C@@H]5C[C@@H](O)CN5C(=O)[C@H]([C@@H](C)O)NC4=O)cc3)cc2)cc1 [Anidulafungin] + CC(C)C[C@H](NC(=O)[C@H](CCc1ccccc1)NC(=O)CN1CCOCC1)C(=O)N[C@@H](Cc1ccccc1)C(=O)N[C@@H](CC(C)C)C(=O)[C@@]1(C)CO1 [Carfilzomib],cell viability of combination,HCI01,73.7
same,cell viability of combination,UCD52 [1],60
CC(C)c1nc(CN(C)C(=O)NC(C(=O)NC(Cc2ccccc2)CC(O)C(Cc2ccccc2)NC(=O)OCc2cncs2)C(C)C)cs1 (stereo unspecified) [Ritonavir] + CC(C)C[C@H](NC(=O)[C@H](CCc1ccccc1)NC(=O)CN1CCOCC1)C(=O)N[C@@H](Cc1ccccc1)C(=O)N[C@@H](CC(C)C)C(=O)[C@@]1(C)CO1 [Carfilzomib],cell viability of combination,HCI01,73
same,cell viability of combination,UCD52 [1],65.6
CC(CCC(=O)O)C1CCC2C3CCC4CC(O)CCC4(C)C3CCC12C (stereo unspecified) [Lithocholic Acid] + CC(C)C[C@H](NC(=O)[C@H](CCc1ccccc1)NC(=O)CN1CCOCC1)C(=O)N[C@@H](Cc1ccccc1)C(=O)N[C@@H](CC(C)C)C(=O)[C@@]1(C)CO1 [Carfilzomib],cell viability of combination,HCI01,67.4
same,cell viability of combination,UCD52 [1],60.5
COc1cc2c(Oc3ccc(NC(=O)C4(C(=O)Nc5ccc(F)cc5)CC4)cc3F)ccnc2cc1OCCCN1CCOCC1 + CC(C)C[C@H](NC(=O)[C@H](CCc1ccccc1)NC(=O)CN1CCOCC1)C(=O)N[C@@H](Cc1ccccc1)C(=O)N[C@@H](CC(C)C)C(=O)[C@@]1(C)CO1 [Carfilzomib],cell viability of combination,HCI01,75.8
same,cell viability of combination,UCD52 [1],32.5
COC(=O)C12CCC(C)(C)CC1C1C(=O)C=C3C4(C)C=C(C#N)C(=O)C(C)(C)C4CCC3(C)C1(C)CC2 (stereo unspecified) [Bardoxolone methyl] + CC(C)C[C@H](NC(=O)[C@H](CCc1ccccc1)NC(=O)CN1CCOCC1)C(=O)N[C@@H](Cc1ccccc1)C(=O)N[C@@H](CC(C)C)C(=O)[C@@]1(C)CO1 [Carfilzomib],cell viability of combination,HCI01,158
same,cell viability of combination,UCD52 [1],28.1
O=C(Nc1nc2cccc(-c3ccc(CN4CCS(=O)(=O)CC4)cc3)n2n1)C1CC1,cell viability,HCI09,186 ± 51
same,cell viability,WHIM30,147 ± 9.8
Cc1c(Cl)cccc1Nc1ccccc1C(=O)O [Tolfenamic Acid] + CC(C)C[C@H](NC(=O)[C@H](CCc1ccccc1)NC(=O)CN1CCOCC1)C(=O)N[C@@H](Cc1ccccc1)C(=O)N[C@@H](CC(C)C)C(=O)[C@@]1(C)CO1 [Carfilzomib],cell viability of combination,HCI01,74.7
same,cell viability of combination,UCD52 [1],69.7
CC(NCCCc1cccc(C(F)(F)F)c1)c1cccc2ccccc12.Cl (stereo unspecified) [Cinacalcet HCl] + CC(C)C[C@H](NC(=O)[C@H](CCc1ccccc1)NC(=O)CN1CCOCC1)C(=O)N[C@@H](Cc1ccccc1)C(=O)N[C@@H](CC(C)C)C(=O)[C@@]1(C)CO1 [Carfilzomib],cell viability of combination,HCI01,89.6
same,cell viability of combination,UCD52 [1],59.9
CC(NCc1ccc(OCc2cccc(F)c2)cc1)C(N)=O.CS(=O)(=O)O (stereo unspecified) [Safinamide Mesylate],cell viability,HCI11,161
same,cell viability,HCI13,191 ± 36
same,cell viability,UCD52 [2],190 ± 11
same,cell viability,WHIM2,184 ± 45
CCN(CC)CCCC(C)Nc1ccnc2cc(Cl)ccc12.O=P(O)(O)O.O=P(O)(O)O (stereo unspecified) [Chloroquine diphosphate] + CC(C)C[C@H](NC(=O)[C@H](CCc1ccccc1)NC(=O)CN1CCOCC1)C(=O)N[C@@H](Cc1ccccc1)C(=O)N[C@@H](CC(C)C)C(=O)[C@@]1(C)CO1 [Carfilzomib],cell viability of combination,HCI01,64
same,cell viability of combination,UCD52 [1],52.9
COC(=O)C1=C(C)NC(C)=C(C(=O)OC2CCCN(Cc3ccccc3)C2)C1c1cccc([N+](=O)[O-])c1.Cl (stereo unspecified) [Benidipine HCl] + CC(C)C[C@H](NC(=O)[C@H](CCc1ccccc1)NC(=O)CN1CCOCC1)C(=O)N[C@@H](Cc1ccccc1)C(=O)N[C@@H](CC(C)C)C(=O)[C@@]1(C)CO1 [Carfilzomib],cell viability of combination,HCI01,106
same,cell viability of combination,UCD52 [1],57.7
COc1cc(Nc2c(C#N)cnc3cc(OCCCN4CCN(C)CC4)c(OC)cc23)c(Cl)cc1Cl [Bosutinib (SKI-606)] + CC(C)C[C@H](NC(=O)[C@H](CCc1ccccc1)NC(=O)CN1CCOCC1)C(=O)N[C@@H](Cc1ccccc1)C(=O)N[C@@H](CC(C)C)C(=O)[C@@]1(C)CO1 [Carfilzomib],cell viability of combination,HCI01,70.1
same,cell viability of combination,UCD52 [1],35.3
Cc1oncc1C(=O)Nc1ccc(C(F)(F)F)cc1 [Leflunomide],cell viability,HCI11,194
CN(C)c1ccc(C(=C2C=CC(=[N+](C)C)C=C2)c2ccc(N(C)C)cc2)cc1.[Cl-] [Crystal Violet] + CC(C)C[C@H](NC(=O)[C@H](CCc1ccccc1)NC(=O)CN1CCOCC1)C(=O)N[C@@H](Cc1ccccc1)C(=O)N[C@@H](CC(C)C)C(=O)[C@@]1(C)CO1 [Carfilzomib],cell viability of combination,HCI01,68
same,cell viability of combination,UCD52 [1],32.3
Cn1nnc(-c2ccc(-c3ccc(N4CC(CO)OC4=O)cc3F)cn2)n1 (stereo unspecified) [Tedizolid],cell viability,HCI11,107
same,cell viability,HCI16,170
same,cell viability,WHIM2,157 ± 57
O=c1c(-c2ccc(O)cc2)coc2cc(O)cc(O)c12 [Genistein],cell viability,HCI03,160
same,cell viability,HCI11,129
same,cell viability,HCI16,183
same,cell viability,UCD52 [2],189 ± 34
same,cell viability,WHIM2,121 ± 5.2
Oc1ccc(C=Cc2cc(O)cc(O)c2)cc1 [Resveratrol],cell viability,HCI09,196 ± 110
same,cell viability,HCI16,174
same,cell viability,WHIM2,191 ± 54
CC(=O)Oc1ccccc1C(=O)Nc1ncc([N+](=O)[O-])s1 [Nitazoxanide],cell viability,HCI09,161 ± 140
same,cell viability,HCI11,168
same,cell viability,HCI16,128
same,cell viability,UCD52 [2],154 ± 8.6
CC(O)=C(C#N)C(=O)Nc1ccc(C(F)(F)F)cc1 [Teriflunomide],cell viability,HCI11,162
same,cell viability,HCI13,196 ± 48
same,cell viability,HCI16,200
COc1cccc(-c2ccc(NC(=O)C3=C(C(=O)O)CCC3)c(F)c2)c1 [Vidofludimus],cell viability,HCI11,99.5
"CC=C1NC(=O)C2CSSCCC=CC(CC(=O)NC(C(C)C)C(=O)N2)OC(=O)C(C(C)C)NC1=O (stereo unspecified) [Romidepsin (FK228, depsipeptide)]",cell viability,HCI03,177
same,cell viability,HCI09,77.5 ± 29
same,cell viability,HCI13,66.1 ± 6.7
same,cell viability,WHIM2,34.4 ± 4.2
